# Laboratory results from paper PMC7862700, “An all-to-all approach to the identification of sequence-specific readers for epigenetic DNA modifications on cytosine”.
# Assays:
# Assay in all cases: DAPPL (digital affinity profiling via proximity ligation, sequencing); 10 mM Tris-HCl pH 7.5, 50 mM NaCl, 1 mM DTT, 4% glycerol, room temperature, 30 min; GST-TFs on glutathione beads, 16-mer random dsDNA library, 0.1% formaldehyde crosslink after washing; high values mean tight binding
# [1] = target: T1, FEV (Homo sapiens, UniProt Q99581 1-238); settings: protein: recombinant; tags: N-terminal GST; dsDNA, one strand shown
# T1 sequence: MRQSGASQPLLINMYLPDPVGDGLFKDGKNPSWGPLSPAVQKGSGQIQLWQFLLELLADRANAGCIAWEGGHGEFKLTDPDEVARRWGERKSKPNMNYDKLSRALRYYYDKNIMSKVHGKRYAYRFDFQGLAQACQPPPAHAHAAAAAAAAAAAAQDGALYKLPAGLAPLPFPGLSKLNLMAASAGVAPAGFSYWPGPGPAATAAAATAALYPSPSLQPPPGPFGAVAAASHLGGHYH
# Summary of the method: (§1)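 Yeast served to express human transcription factors as GST fusions, which were then captured on glutathione beads and labelled with DNA barcodes. Pooled with a tag-only sample, they were incubated with 200 nmole of a 16-mer random double-stranded DNA library for 30 min at room temperature in Tris/NaCl/DTT/glycerol buffer, washed, crosslinked with 0.1% formaldehyde, ligated by proximity, amplified by PCR and sequenced. Dividing each hexamer's read frequency for a factor by its frequency for the tag-only sample gives the binding signal.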
# [2] = target: ETV5 (Homo sapiens, UniProt P41161 1-510); settings: protein: recombinant; tags: N-terminal GST; dsDNA, one strand shown
# Summary of the method: as §1
# [3] = target: HSF1 (Homo sapiens, UniProt Q00613 1-529); settings: protein: recombinant; tags: N-terminal GST; chain copies: 3; dsDNA, one strand shown
# Summary of the method: as §1
# [4] = target: T2, SPIC (Homo sapiens, UniProt Q8N5J4 1-248); settings: protein: recombinant; tags: N-terminal GST; dsDNA, one strand shown
# T2 sequence: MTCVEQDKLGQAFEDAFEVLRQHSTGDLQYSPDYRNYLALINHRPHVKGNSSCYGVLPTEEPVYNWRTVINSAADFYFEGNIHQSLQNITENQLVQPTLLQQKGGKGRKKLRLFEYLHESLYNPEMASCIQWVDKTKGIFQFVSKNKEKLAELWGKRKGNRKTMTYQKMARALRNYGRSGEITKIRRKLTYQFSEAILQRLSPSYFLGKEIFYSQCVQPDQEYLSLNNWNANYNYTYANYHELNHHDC
# Summary of the method: as §1
# [5] = target: ELF4 (Homo sapiens, UniProt Q99607 1-663); settings: protein: recombinant; tags: N-terminal GST; dsDNA, one strand shown
# Summary of the method: as §1
# [6] = target: T3, ELK4 (Homo sapiens, UniProt P28324-2 1-405); settings: protein: recombinant; tags: N-terminal GST; dsDNA, one strand shown
# T3 sequence: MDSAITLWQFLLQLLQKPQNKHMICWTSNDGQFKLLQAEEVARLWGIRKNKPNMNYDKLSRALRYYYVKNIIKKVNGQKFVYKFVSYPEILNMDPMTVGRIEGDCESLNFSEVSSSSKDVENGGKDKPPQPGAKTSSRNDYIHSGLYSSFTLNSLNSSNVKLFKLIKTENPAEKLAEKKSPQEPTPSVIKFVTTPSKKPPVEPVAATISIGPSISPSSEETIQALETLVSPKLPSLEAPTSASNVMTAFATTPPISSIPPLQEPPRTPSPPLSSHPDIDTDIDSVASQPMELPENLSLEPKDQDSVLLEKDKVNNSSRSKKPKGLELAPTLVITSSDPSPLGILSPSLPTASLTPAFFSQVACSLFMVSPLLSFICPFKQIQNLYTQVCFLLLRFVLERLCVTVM
# Summary of the method: as §1
# [7] = target: T4, ETV2 (Homo sapiens, UniProt O00321 1-342); settings: protein: recombinant; tags: N-terminal GST; dsDNA, one strand shown
# T4 sequence: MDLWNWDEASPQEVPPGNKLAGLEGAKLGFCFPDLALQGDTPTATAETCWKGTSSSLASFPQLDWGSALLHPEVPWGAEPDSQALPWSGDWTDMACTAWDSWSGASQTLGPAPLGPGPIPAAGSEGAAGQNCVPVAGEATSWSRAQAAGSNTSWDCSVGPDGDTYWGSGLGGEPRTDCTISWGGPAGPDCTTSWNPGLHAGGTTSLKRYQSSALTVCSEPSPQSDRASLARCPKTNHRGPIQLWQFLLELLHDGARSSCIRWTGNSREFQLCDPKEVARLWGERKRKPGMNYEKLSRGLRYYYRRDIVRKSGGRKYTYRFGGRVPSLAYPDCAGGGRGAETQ
# Summary of the method: as §1
# [8] = target: CRX (Homo sapiens, UniProt O43186 1-299); settings: protein: recombinant; tags: N-terminal GST; dsDNA, one strand shown
# Summary of the method: as §1
# [9] = target: ETV1 (Homo sapiens, UniProt P50549 1-477); settings: protein: recombinant; tags: N-terminal GST; dsDNA, one strand shown
# Summary of the method: as §1
# [10] = target: T5, ERF (Homo sapiens, UniProt P50548 1-548); settings: protein: recombinant; tags: N-terminal GST; dsDNA, one strand shown
# T5 sequence: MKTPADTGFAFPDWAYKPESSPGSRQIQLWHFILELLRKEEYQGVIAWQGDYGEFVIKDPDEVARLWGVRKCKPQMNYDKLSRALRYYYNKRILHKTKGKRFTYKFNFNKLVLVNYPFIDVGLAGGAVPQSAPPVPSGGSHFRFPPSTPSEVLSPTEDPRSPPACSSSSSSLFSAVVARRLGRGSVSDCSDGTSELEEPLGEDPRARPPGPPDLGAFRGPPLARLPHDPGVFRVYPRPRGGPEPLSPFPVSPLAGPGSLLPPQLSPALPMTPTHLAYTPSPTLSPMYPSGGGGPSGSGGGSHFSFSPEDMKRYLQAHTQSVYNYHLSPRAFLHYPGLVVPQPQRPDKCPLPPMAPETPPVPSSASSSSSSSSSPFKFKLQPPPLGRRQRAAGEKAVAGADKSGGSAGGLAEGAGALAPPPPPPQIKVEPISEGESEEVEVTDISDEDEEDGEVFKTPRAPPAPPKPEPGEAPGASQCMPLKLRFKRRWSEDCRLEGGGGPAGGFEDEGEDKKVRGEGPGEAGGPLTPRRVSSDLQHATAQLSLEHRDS
# Summary of the method: as §1
# [11] = target: T6, ETV3L (Homo sapiens, UniProt Q6ZN32 1-361); settings: protein: recombinant; tags: N-terminal GST; dsDNA, one strand shown
# T6 sequence: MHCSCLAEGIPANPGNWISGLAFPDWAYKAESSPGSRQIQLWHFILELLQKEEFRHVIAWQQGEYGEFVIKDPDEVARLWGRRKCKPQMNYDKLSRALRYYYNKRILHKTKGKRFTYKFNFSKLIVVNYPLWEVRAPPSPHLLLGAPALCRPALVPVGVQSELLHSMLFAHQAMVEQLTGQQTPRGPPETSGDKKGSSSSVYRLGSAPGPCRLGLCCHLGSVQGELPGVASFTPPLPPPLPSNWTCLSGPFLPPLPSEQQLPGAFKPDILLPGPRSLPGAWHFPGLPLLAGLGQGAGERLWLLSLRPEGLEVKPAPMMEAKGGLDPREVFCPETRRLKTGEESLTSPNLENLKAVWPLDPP
# Summary of the method: as §1
# [12] = target: T7, ETS2 (Homo sapiens, UniProt P15036 1-469); settings: protein: recombinant; tags: N-terminal GST; dsDNA, one strand shown
# T7 sequence: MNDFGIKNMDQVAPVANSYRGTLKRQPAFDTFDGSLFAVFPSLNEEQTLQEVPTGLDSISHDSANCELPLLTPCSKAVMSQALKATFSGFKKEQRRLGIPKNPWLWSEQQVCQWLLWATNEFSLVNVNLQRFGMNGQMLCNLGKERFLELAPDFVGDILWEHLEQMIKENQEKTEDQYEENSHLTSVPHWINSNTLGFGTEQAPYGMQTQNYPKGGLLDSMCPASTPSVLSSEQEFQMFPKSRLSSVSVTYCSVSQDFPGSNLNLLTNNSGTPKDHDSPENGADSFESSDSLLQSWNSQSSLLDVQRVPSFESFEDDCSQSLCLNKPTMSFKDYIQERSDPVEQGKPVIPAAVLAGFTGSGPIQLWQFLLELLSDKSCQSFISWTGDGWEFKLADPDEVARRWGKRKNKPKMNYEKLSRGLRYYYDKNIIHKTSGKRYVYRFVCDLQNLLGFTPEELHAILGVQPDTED
# Summary of the method: as §1
# [13] = target: T8, SPDEF (Homo sapiens, UniProt O95238 1-335); settings: protein: recombinant; tags: N-terminal GST; dsDNA, one strand shown
# T8 sequence: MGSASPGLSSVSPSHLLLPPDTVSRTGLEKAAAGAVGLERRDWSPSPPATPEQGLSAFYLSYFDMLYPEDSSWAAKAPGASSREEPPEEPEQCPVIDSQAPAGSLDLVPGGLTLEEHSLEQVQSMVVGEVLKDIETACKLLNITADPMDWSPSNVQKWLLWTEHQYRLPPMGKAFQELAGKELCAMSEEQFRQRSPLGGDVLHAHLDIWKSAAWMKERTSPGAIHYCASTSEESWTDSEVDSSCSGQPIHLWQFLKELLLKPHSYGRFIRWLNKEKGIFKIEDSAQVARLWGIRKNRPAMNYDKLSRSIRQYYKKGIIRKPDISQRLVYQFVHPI
# Summary of the method: as §1
# [14] = target: T9, ETV7 (Homo sapiens, UniProt Q9Y603 1-341); settings: protein: recombinant; tags: N-terminal GST; dsDNA, one strand shown
# T9 sequence: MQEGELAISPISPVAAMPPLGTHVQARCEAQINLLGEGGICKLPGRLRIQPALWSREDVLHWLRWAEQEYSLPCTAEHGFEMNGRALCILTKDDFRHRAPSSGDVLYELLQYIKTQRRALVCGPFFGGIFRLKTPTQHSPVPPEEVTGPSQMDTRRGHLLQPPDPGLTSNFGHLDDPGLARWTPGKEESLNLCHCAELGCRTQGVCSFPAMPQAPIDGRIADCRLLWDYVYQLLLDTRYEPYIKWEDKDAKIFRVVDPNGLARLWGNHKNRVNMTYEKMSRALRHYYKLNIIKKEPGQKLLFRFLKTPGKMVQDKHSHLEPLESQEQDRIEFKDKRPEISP
# Summary of the method: as §1
# [15] = target: T10, ELF5 (Homo sapiens, UniProt Q9UKW6-2 1-255); settings: protein: recombinant; tags: N-terminal GST; dsDNA, one strand shown
# T10 sequence: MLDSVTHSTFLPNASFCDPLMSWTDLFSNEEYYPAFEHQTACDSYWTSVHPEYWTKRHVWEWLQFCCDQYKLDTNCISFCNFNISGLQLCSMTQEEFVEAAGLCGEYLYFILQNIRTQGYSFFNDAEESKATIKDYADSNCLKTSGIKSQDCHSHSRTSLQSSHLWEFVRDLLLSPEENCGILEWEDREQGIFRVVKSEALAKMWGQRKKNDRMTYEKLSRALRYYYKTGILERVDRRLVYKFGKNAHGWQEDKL
# Summary of the method: as §1
# [16] = target: T11, ETV3 (Homo sapiens, UniProt P41162-2 1-143); settings: protein: recombinant; tags: N-terminal GST; dsDNA, one strand shown
# T11 sequence: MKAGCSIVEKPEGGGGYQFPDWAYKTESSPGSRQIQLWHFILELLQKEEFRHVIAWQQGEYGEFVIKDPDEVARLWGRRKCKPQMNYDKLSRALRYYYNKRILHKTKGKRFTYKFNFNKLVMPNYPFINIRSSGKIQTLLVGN
# Summary of the method: as §1
# [17] = target: ETV6 (Homo sapiens, UniProt P41212 1-452); settings: protein: recombinant; tags: N-terminal GST; dsDNA, one strand shown
# Summary of the method: as §1
# Chain of HSF1 (Q00613 whole entry): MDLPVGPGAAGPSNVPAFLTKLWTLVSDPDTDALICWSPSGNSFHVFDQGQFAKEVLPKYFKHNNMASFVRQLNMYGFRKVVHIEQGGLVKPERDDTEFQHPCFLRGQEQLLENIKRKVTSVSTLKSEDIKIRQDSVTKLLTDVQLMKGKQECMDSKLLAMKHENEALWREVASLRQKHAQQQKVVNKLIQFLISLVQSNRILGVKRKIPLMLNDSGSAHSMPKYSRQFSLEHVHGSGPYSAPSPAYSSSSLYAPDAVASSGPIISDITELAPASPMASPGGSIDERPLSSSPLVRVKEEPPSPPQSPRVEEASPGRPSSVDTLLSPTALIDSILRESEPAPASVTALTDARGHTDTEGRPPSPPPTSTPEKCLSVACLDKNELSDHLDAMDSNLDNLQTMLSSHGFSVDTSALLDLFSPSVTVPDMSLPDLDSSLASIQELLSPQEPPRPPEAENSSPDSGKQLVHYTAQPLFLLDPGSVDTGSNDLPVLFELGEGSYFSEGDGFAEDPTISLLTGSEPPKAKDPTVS
# Chain of ETV1 (P50549 whole entry): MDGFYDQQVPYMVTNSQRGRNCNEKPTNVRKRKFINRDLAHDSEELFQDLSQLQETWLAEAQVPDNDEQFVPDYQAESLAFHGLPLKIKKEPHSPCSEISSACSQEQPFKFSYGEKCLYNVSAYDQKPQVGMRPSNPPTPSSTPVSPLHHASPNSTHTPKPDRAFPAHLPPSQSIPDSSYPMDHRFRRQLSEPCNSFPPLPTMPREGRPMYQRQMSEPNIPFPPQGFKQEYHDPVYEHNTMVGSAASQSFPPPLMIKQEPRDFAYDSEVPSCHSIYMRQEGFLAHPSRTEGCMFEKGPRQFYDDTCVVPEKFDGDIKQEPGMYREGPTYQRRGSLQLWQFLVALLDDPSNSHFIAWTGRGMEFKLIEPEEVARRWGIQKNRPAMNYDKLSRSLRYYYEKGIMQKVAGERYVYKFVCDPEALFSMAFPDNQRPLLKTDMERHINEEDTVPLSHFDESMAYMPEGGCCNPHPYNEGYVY
# Chain of ETV6 (P41212 whole entry): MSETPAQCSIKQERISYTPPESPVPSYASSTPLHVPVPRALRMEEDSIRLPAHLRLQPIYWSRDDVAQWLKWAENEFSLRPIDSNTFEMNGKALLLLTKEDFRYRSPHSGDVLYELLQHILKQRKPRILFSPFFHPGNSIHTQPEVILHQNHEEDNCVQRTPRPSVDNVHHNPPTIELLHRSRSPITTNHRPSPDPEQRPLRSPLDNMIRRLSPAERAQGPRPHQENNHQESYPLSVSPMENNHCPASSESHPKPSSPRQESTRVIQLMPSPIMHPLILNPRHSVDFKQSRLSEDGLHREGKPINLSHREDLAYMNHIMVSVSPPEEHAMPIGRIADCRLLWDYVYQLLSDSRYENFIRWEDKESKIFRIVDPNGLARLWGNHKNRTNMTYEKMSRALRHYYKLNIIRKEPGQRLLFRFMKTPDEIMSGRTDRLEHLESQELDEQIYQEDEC
# Chain of ETV5 (P41161 whole entry): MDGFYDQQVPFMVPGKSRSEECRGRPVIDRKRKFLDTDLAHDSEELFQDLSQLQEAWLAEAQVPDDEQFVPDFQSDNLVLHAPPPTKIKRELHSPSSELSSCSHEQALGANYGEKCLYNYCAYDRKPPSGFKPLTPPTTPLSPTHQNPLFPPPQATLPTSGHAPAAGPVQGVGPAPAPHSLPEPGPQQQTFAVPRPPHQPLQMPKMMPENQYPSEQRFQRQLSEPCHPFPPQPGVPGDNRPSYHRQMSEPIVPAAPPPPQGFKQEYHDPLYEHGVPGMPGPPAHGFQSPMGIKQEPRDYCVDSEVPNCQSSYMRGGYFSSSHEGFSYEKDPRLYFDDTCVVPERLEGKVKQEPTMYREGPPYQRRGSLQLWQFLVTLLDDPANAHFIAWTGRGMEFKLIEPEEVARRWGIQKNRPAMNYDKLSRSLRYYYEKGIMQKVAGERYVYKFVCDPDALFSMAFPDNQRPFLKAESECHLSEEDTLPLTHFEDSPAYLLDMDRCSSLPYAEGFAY
# Chain of ELF4 (Q99607 whole entry): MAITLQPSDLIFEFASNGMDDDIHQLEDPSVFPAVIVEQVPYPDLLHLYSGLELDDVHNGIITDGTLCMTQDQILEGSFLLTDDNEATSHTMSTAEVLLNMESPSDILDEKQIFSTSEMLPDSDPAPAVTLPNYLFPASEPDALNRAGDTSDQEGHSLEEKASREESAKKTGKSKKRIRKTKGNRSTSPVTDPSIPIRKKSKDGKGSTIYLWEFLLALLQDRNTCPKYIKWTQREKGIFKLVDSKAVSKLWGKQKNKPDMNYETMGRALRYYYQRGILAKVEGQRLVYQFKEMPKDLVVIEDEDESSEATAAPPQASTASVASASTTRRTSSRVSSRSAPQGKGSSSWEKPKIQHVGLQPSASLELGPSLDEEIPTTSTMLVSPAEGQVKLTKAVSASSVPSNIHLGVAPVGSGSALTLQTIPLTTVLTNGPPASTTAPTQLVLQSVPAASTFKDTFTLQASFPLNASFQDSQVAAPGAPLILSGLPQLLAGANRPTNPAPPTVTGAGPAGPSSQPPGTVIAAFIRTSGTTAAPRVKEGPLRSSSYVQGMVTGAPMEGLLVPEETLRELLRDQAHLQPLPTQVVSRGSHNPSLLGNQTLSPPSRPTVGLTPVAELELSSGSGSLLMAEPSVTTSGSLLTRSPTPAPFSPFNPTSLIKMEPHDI
# Chain of CRX (O43186 whole entry): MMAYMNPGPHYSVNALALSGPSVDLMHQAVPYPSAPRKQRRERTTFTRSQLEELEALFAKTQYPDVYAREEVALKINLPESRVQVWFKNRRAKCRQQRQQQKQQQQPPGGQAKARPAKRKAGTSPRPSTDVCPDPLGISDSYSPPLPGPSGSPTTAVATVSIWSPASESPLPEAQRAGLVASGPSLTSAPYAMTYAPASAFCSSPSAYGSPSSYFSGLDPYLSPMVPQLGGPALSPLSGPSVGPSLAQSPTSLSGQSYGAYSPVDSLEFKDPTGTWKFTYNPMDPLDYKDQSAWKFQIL
sequence,measurement,setting,value
TATCTG,binding signal,[1],"1.15 fold enrichment (6-mer frequency, TF over GST control)"
same,binding signal,[2],"1.15 fold enrichment (6-mer frequency, TF over GST control)"
same,binding signal,[3],"1.36 fold enrichment (6-mer frequency, TF over GST control)"
same,binding signal,[4],"1.17 fold enrichment (6-mer frequency, TF over GST control)"
same,binding signal,[5],"1.14 fold enrichment (6-mer frequency, TF over GST control)"
same,binding signal,[6],"1.25 fold enrichment (6-mer frequency, TF over GST control)"
same,binding signal,[7],"1.33 fold enrichment (6-mer frequency, TF over GST control)"
same,binding signal,[8],"1.46 fold enrichment (6-mer frequency, TF over GST control)"
same,binding signal,[9],"1.2 fold enrichment (6-mer frequency, TF over GST control)"
same,binding signal,[10],"1.2 fold enrichment (6-mer frequency, TF over GST control)"
same,binding signal,[11],"1.41 fold enrichment (6-mer frequency, TF over GST control)"
same,binding signal,[12],"1.11 fold enrichment (6-mer frequency, TF over GST control)"
same,binding signal,[13],"1.13 fold enrichment (6-mer frequency, TF over GST control)"
same,binding signal,[14],"1.2 fold enrichment (6-mer frequency, TF over GST control)"
same,binding signal,[15],"1.14 fold enrichment (6-mer frequency, TF over GST control)"
same,binding signal,[16],"1.21 fold enrichment (6-mer frequency, TF over GST control)"
same,binding signal,[17],"1.17 fold enrichment (6-mer frequency, TF over GST control)"
